The structures appear in SMILES notation. A number with no mark means an inactive call. Inconclusive results are not listed. Activity calls are given as the source filed them. Unless noted, calls come from the whole dose curve; as a rule, active = well fitted curve in the direction sought with a large enough effect in the repeat runs; inconclusive = weak or mixed curves; inactive = no such curve, though single readings can be large; an effect the other way counts as inactive or inconclusive.

The text below walks through data of PubChem BioAssay (Tox21).

A short description of test [1]: qHTS assay to identify small molecule antagonists of the retinoid acid receptor (RAR) signaling pathway - cell viability counter screen (AID 1159551). Note: nearly all actives have a fitted effect of over 35% in size. Note: potency is the fitted concentration of half-maximal effect. The essentials:
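ATP-based viability, C3RL4 cells, 6 h at 37 C with 1 uM final retinol co-added after compound; luminescence read 30 min post CellTiter-Glo, RT.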

Test [2] is described as follows: qHTS assay to identify small molecule antagonists of the retinoic acid receptor (RAR) signaling pathway (AID 1159552; note: nearly all actives have a fitted effect of over 50% in size; note: potency is the fitted concentration of half-maximal effect). The gist of the method: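 Retinol at 1 uM final stimulated RARE-luciferase expression in C3RL4 cells exposed to test compounds for 6 hr at 37 C. Reduced luminescence, read 30 min after detection reagent, indicated pathway antagonism.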
Test [3] is described as follows: qHTS assay to identify small molecule antagonists of the estrogen related receptor (ERR) signaling pathway from Tox21 library - cell viability counter screen (AID 1224834). Note: nearly all actives have a fitted effect of over 30% in size. Note: potency is the fitted concentration of half-maximal effect. The essentials:
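Compounds in DMSO were pinned onto ERR cells that had been incubated for 6 h, and the plates were held at 37 C for 17.5 h. CellTiter-Fluor reagent was then added and fluorescence was measured after 30 min.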

Test [4] has as its target Luciferin 4-monooxygenase (Photinus pyralis) (UniProt P08659). In words: qHTS assay to identify small molecule inhibitors of firefly luciferase (AID 1224835). Note: nearly all actives have a fitted effect of over 25% in size. Note: potency is the fitted concentration of half-maximal effect. The gist of the method:
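Biochemical qHTS: compounds run as interplate titrations against purified firefly enzyme, with D-luciferin and ATP each at its KM concentration. Light output recorded by CCD imaging.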

The nature of test [5]: qHTS assay to identify small molecule agonists of the constitutive androstane receptor (CAR) signaling pathway - cell viability counter screen (AID 1224836). For viability change, negative = cytotoxic: series mostly up to about 92 µM. Note: nearly all actives have a fitted effect of over 45% in size. Note: potency is the fitted concentration of half-maximal effect. The essentials:
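Cells were seeded and incubated 4 hrs. Compounds were added across 15 concentrations together with PK11195 at 0.75 uM final. Plates were incubated 23 hrs at 37 C. CellTiter-Fluor was added and fluorescence measured.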

Test [6] can be described thus: qHTS assay to identify small molecule antagonists of the constitutive androstane receptor (CAR) signaling pathway - cell viability counter screen (AID 1224837). For activity change, negative = cytotoxicity: series mostly up to about 92 µM. Note: nearly all actives have a fitted effect of over 45% in size. Note: potency is the fitted concentration of half-maximal effect. The essentials:
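Cells are seeded, rested 4 hr at 37 C/5% CO2, dosed with compound (15-point series) and 50 nM CITCO, incubated a further 23 hr, and then CellTiter-Fluor reagent is added before fluorescence is read. The line is HepG2 with stable hCAR and CYP2B6-2.2kb.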

Test [7] is described as follows: qHTS RealTime-Glo MT Cell Viability Assay in HepG2 cells - 24 hour (AID 1224867). Note: nearly all actives have a fitted effect of over 50% in size. Note: potency is the fitted concentration of half-maximal effect. The gist of the method: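 Compound treatment began 5 h after plating HepG2 cells (600/well) with NanoLuc luciferase and prosubstrate. Plates stayed at 37 C for 40 h; luminescence was captured at six time points, 0 h through 40 h.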
A short description of test [8]: qHTS RealTime-Glo MT Cell Viability Assay in HEK293 cells - 32 hour (AID 1224868). For activity change, negative = cytotoxic: top concentration of the series differs between compounds. Note: nearly all actives have a fitted effect of over 50% in size. Note: potency is the fitted concentration of half-maximal effect. The essentials: (§1)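 Quantitative high-throughput screen of the Tox21 10K library in HEK293: cells and RealTime-Glo reagents plated together, compound added at 5 h, luminescence monitored through 40 h at 37 C.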
Test [9] in a line: A CellTox Green Cytotoxicity Assay to monitor cytotoxicity in HEK293 cells - 24 hour (AID 1224875). For activity change: series mostly up to about 77 µM. Note: nearly all actives have a fitted effect of over 45% in size. Note: potency is the fitted concentration of half-maximal effect. The essentials: (§2)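 Dead-cell fluorescence measured kinetically: asymmetric cyanine dye, HEK293, 600 cells/well, 5 h settle, 23 nL cpd/DMSO, 37 C, reads 0–40 h every 8 h.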
A short description of test [10]: A CellTox Green Cytotoxicity Assay to monitor cytotoxicity in HepG2 cells - 24 hour (AID 1224878). Note: nearly all actives have a fitted effect of over 45% in size. Note: potency is the fitted concentration of half-maximal effect. The gist of the method:
(§3)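 First, HepG2 cells (600/well) mixed with reagent were plated; second, after 5 h at 37 C they received compounds via pintool; third, fluorescence was measured at 0 h through 40 h at 8 h intervals.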

The nature of test [11]: A CellTox Green Cytotoxicity Assay to monitor cytotoxicity in HepG2 cells - 40 hour (AID 1224879). Note: nearly all actives have a fitted effect of over 40% in size. Note: potency is the fitted concentration of half-maximal effect. The essentials:
as §3

The nature of test [12]: A CellTox Green Cytotoxicity Assay to monitor cytotoxicity in HepG2 cells - 32 hour (AID 1224883). Note: nearly all actives have a fitted effect of over 50% in size. Note: potency is the fitted concentration of half-maximal effect. The essentials:
as §3

A short description of test [13]: A CellTox Green Cytotoxicity Assay to monitor cytotoxicity in HEK293 cells - 8 hour (AID 1224884). Note: nearly all actives have a fitted effect of over 35% in size. Note: potency is the fitted concentration of half-maximal effect. The essentials: as §2
Test [14] in a line: qHTS RealTime-Glo MT Cell Viability Assay in HEK293 cells - 24 hour (AID 1224886). For activity change, negative = cytotoxicity: top concentration of the series differs between compounds. Note: nearly all actives have a fitted effect of over 50% in size. Note: potency is the fitted concentration of half-maximal effect. The essentials: as §1
Test [15] can be described thus: qHTS assay to identify small molecule antagonists of the sonic hedgehog signaling (Shh) pathway - cell viability counter screen (AID 1259367). Note: nearly all actives have a fitted effect of over 55% in size. Note: potency is the fitted concentration of half-maximal effect. The essentials:
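Fluorescence read-out (CellTiter-Fluor, 1 hr at 37C) taken after 23 hr compound treatment of 3T3 Gli1-Luc cells stimulated with conditioned medium. Cells were seeded at 2,000 per well and pre-incubated 4 hr.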

For test [16], the target named is Thyrotropin-releasing hormone receptor (Homo sapiens) (UniProt P34981). Nature of the test: qHTS assay to identify small molecule agonists of the thyrotropin-releasing hormone receptor (TRHR) signaling pathway (AID 1346891; calls by dose curve;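 note: HEK293 cells expressing TRHR with calcium dye readout; series mostly up to about 58 µM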). The essentials:
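Cells: TRHR-Hek293, seeded and incubated 18 h. Dye loading: 2 h at 37 °C. Compound added from DMSO stock by pin tool. Read-out: kinetic calcium fluorescence over 3 min.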

The nature of test [17]: Caspase-3/7 induction in HepG2 cells by small molecules, qHTS cell viability counter screen (AID 1346981). For activity change, negative = cytotoxicity: series mostly up to about 92 µM. Note: nearly all actives have a fitted effect of over 30% in size. Note: potency is the fitted concentration of half-maximal effect. The gist of the method:
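In this quantitative HTS counter screen, compounds delivered in DMSO were left on unmodified HepG2 cells for 16 hr at 37 C. Viability was then determined fluorometrically with CellTiter-Fluor, in parallel with caspase-3/7 induction in the same wells.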

For test [18], the target named is Nuclear receptor subfamily 1 group I member 2 (Homo sapiens) (UniProt O75469). Nature of the test: Human pregnane X receptor (PXR) small molecule agonists, qHTS assay (AID 1346982). Note: nearly all actives have a fitted effect of over 35% in size. Note: potency is the fitted concentration of half-maximal effect. The gist of the method:
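Reporter HepG2 cells expressing PXR-Luc are cultured in charcoal-stripped FBS (5%), treated with compounds for 24 hr at 37 C, and assayed by ONE-Glo luminescence after 30 min at room temperature.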

The target of test [19] is Cytochrome P450 2C9 (Homo sapiens) (UniProt P11712). In words: Cytochrome P450 Family 2 Subfamily C Member 9 (CYP2C9) small molecule antagonists: luciferase reporter qHTS assay (AID 1671198). Note: nearly all actives have a fitted effect of over 50% in size. Note: potency is the fitted concentration of half-maximal effect. The essentials: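 P450-Glo proluciferin substrate with CYP2C9 enzyme; 10 min RT preincubation, then NADPH regeneration 1 h at 37C; luciferin detection reagent 20 min RT, luminescence in relative luminescence units.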
Sequence of Cytochrome P450 2C9 (Homo sapiens) (P11712 whole entry, looked up): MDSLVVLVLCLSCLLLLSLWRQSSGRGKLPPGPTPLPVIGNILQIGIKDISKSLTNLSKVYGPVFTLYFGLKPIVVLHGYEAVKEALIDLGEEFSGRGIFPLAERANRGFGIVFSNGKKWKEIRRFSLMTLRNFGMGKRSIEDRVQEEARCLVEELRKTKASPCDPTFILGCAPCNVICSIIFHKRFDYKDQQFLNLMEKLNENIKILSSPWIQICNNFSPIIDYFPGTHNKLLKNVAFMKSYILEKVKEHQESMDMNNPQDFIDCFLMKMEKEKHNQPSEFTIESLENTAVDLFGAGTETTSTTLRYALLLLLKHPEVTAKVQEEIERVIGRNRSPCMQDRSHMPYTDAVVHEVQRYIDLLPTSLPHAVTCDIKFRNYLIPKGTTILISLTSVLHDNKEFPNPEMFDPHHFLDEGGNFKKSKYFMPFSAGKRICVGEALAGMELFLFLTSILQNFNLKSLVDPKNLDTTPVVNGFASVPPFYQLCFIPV

In test [20] the target is Retinoic acid receptor RXR-alpha (Homo sapiens) (UniProt P19793). Nature of the test: qHTS assay to identify small molecule agonists of the RXR signaling pathway (AID 1159527; calls by dose curve; note: nearly all actives have a fitted effect of over 35% in size). The essentials: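 Cells plated at 2,000/well, rested 5 hr at 37 C, pin-dosed with DMSO compound solutions, incubated 16 hr, then loaded with B/G FRET substrate for 2 hr at RT before dual-emission fluorescence reading.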
Sequence of Retinoic acid receptor RXR-alpha (Homo sapiens) (P19793 whole entry, looked up): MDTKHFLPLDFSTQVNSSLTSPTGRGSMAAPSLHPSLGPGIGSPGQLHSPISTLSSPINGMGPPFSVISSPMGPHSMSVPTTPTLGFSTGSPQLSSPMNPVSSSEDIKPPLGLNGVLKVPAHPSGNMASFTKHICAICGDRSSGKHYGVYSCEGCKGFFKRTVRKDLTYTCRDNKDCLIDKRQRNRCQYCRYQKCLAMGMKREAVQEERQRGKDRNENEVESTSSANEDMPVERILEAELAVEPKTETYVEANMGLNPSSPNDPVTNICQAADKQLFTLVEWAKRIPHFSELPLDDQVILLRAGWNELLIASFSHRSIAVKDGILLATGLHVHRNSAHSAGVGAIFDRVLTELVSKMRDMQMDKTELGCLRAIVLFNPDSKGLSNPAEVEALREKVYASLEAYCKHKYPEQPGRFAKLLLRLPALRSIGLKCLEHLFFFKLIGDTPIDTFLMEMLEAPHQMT
% is set by controls: 0 for no effect and ±100 for the full control effect.

Sequence of Luciferin 4-monooxygenase (Photinus pyralis) (P08659 whole entry, looked up): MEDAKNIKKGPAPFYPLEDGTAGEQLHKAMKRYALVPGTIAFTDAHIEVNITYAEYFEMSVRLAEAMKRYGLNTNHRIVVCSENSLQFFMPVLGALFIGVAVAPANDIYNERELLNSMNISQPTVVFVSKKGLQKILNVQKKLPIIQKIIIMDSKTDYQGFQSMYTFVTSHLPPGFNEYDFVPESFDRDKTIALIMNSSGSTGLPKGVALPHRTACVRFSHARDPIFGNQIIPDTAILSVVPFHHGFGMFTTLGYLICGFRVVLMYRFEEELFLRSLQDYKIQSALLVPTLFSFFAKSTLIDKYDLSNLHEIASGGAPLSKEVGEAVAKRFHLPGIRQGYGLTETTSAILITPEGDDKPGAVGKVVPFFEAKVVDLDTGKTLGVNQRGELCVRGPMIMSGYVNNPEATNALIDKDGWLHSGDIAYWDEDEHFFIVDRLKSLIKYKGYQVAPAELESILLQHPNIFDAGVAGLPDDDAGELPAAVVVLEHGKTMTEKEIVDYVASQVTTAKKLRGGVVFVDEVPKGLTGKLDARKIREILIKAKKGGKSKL
Sequence of Nuclear receptor subfamily 1 group I member 2 (Homo sapiens) (O75469 whole entry, looked up): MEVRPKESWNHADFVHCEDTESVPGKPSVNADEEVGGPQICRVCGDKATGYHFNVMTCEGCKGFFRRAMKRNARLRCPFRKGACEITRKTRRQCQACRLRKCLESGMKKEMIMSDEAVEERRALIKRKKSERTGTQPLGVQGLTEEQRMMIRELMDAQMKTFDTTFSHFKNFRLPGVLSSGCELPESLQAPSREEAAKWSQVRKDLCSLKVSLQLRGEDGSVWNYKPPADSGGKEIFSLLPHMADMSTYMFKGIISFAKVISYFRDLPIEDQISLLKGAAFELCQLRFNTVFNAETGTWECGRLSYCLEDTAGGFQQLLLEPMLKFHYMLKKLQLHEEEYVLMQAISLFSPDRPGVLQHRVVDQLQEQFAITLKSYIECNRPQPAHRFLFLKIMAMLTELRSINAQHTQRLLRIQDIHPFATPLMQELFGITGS
Sequence of Thyrotropin-releasing hormone receptor (Homo sapiens) (P34981 whole entry, looked up): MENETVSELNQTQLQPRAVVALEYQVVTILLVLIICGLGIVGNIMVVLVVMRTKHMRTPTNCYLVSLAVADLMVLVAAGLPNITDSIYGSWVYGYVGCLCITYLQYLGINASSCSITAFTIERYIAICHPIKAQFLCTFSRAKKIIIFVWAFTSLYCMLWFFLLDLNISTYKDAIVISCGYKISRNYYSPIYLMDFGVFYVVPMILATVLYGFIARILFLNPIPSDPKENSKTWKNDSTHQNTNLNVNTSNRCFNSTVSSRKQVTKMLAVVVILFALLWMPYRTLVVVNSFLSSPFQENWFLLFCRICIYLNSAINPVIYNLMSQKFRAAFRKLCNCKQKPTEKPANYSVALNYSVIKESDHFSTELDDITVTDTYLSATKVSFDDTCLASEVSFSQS

On to `Cc1ccc(N(SC(F)(Cl)Cl)S(=O)(=O)N(C)C)cc1`, for which the Potency was 48.6 µM (active) in test [1]; 13.7 µM (active) in test [2]; 30.6 µM (active) in [3]; 44.8 µM (active) in test [4]; 30.6 µM (active) in test [5]; 24.3 µM (active) in [6]. Besides, the Potency in [7] was 11 µM (active); in test [8], 5.49 µM (active); in test [9], 17.4 µM (active); in test [10], 11 µM (active); in test [11] it was 6.92 µM (active); in test [12], 6.92 µM (active). For the same compound, the Potency is 21.9 µM (active) in test [13]; 5.49 µM (active) in test [14]; 17.2 µM (active) in test [15]; 61.1 µM (active) in test [17]; 5.64 µM (active) in test [19]. Moreover, the compound was classed as inactive in test [16]. Besides, in test [18], the Potency entry is “inactive”.

Regarding `COc1cc(OC)c(OC)cc1C=O`, the Potency entry in [1], in test [3], in [4], in test [5], in test [6] and in [7] was “inactive” each time. In addition, the Potency result in test [8], in [9], in test [10], in test [11], in test [12] and in [13] was “inactive” in each case. Moreover, the Potency entry in [14] and in test [18] was “inactive” in each case. Further, the Potency in [15] is 47.1 µM (active). Besides, the result in test [16] was inactive.

In the case of `O=C(c1ccccc1)C(Cl)Cl`, the Potency is 61.1 µM (active) in test [3]; 61.1 µM (active) in test [5]; 54.5 µM (active) in [6]; 38.9 µM (active) in test [8]; 34.7 µM (active) in [14]. In addition, the Potency result in test [4], in test [10], in [12] and in [13] was “inactive” each time. Moreover, the compound was called inactive in test [16].

For the compound `CNC(=O)Oc1cc(C)c(SC)c(C)c1`, the Potency entry in test [20], in test [1], in test [3], in test [5], in test [6] and in [7] was “inactive” in each case. The Potency entry in test [10], in test [11], in [12], in test [13], in test [15] and in test [17] was “inactive” throughout. Moreover, the Potency in test [9] was 21.9 µM (active); in [18], 61.1 µM (active). Besides, the result in test [16] was inactive.

Regarding `Brc1c2ccccc2c(Br)c2ccccc12`, the activation in [20] was 1.52% [at 6.98 µM].

With `c1ccc2c(c1)Sc1ccccc1N2CC1CN2CCC1CC2` (stereo not given), the Potency entry in test [1], in test [4] and in test [19] was “inactive” in each case. For the same compound, the Potency in test [3] is 29.8 µM (active); in test [5], 29.8 µM (active); in test [7], 21.3 µM (active); in test [10], 23.9 µM (active); in test [11], 19 µM (active); in test [12], 21.3 µM (active). Moreover, the Potency is 11.9 µM (active) in test [15] and 29.8 µM (active) in test [17].

Regarding `Cc1ccc2nc3sc(=O)sc3nc2c1`, the activity change, negative = cytotoxicity in [1] was 1.22% [at 19 µM]; in test [6] it was 11.8% [at 19 µM]; in test [7], -4.88% [at 15.8 µM]; in test [14] it was 3.52% [at 15.8 µM]; in [17] it was -0.0724% [at 19 µM]. Besides, the activity, negative = inhibition in [2] is 10.1% [at 19 µM]. The viability change, negative = cytotoxic was -9.38% [at 19 µM] in [3] and 1.63% [at 19 µM] in [5]. In test [8], the activity change, negative = cytotoxic is 8.73% [at 15.8 µM]. The activity change in test [9] is -5.16% [at 15.8 µM, stronger effect = higher value]. Also, the cytotoxicity in test [10] was -2.5% [at 15.8 µM]. For the same compound, the cytotoxicity increase in [11] is -2.41% [at 15.8 µM]; in test [12] it was -5.02% [at 15.8 µM]; in test [13] it was 4.71% [at 15.8 µM]. In addition, the activation is -0.107% [at 11.8 µM] in [16] and 20.6% [at 19 µM] in [18].

As for `C[C@]12CC[C@@H](O)C[C@@H]1CC[C@@H]1[C@@H]2CC[C@]2(C)C(=O)CC[C@@H]12`, the Potency result in test [1], in test [5], in [6], in [7], in test [10] and in test [11] was “inactive” in each case. The Potency result in test [12], in test [13], in test [15] and in [17] was “inactive” in each case. Also, the Potency is 24.5 µM (active) in test [8] and 38.9 µM (active) in test [14].

Regarding `O=C1C(I)=CC(=C(c2cc(I)c(O)c(I)c2)c2ccccc2C(=O)O)C=C1I`, the Potency result in test [20], in test [1], in test [5], in [6], in test [7] and in test [8] was “inactive” in each case. Besides, the Potency result in [9], in test [10], in [11], in test [12], in test [13] and in test [14] was “inactive” in each case. The Potency result in test [15] was “inactive”. For the same compound, the Potency is 11.9 µM (active) in test [18] and 3.89 µM (active) in test [19].
